PubChem BioAssay
Values joined by “and” are separate entries in the source; they are usually repeats but may differ in a detail not shown here. Equal values may be shown once. Records with an inconclusive call do not appear. For part of these data: Results with a measured potency or affinity are listed apart. Active and inactive are the calls of the source. Unless noted, no rule for the calls is given here.

What was measured:
[1] = target: ATP-dependent translocase ABCB1 (Homo sapiens) (UniProt P08183); test: MDR1 (ABCB1) efflux transporter inhibition, cell-based (AID 377; in the data active = fluorescence slope change above about 50%); conditions: MDR1-expressing cells, fluorescent substrate accumulation slope; stronger effect = higher value; concentration not given here
[2] = antimalarial activity against Dd2 strain (AID 2302;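 active = growth inhibition above 50% at the single 2 µM test dose, taken to imply half-maximal potency below 2 µM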;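 also: 0% = DMSO untreated growth and 100% = chloroquine plus artemisinin killed control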); conditions: P. falciparum Dd2 in RBCs, LDH growth readout, 72 h; at 2 µM; stronger effect = higher value
[3] = HepG2 cytotoxicity, primary screen, cytotoxicity control for P. falciparum antimalarial project, cell-based, ATP luminescence (AID 2303;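 active = inhibition above 50%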;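 also: 0% = DMSO wells and 100% = digitonin-killed cells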); conditions: HepG2 viability, 24-48 h, at 10 µM, stronger effect = higher value
[4] = target: L-lactate dehydrogenase (Plasmodium falciparum (isolate CDC / Honduras)) (UniProt Q27743); test: PfLDH activity inhibition – cell lysate, 3D7 strain, counter-screen for P. falciparum growth inhibition project (AID 2304);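 also: 0% = vehicle and 100% = reference inhibitor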; conditions: P. falciparum 3D7 crude extract, LDH APAD/NBT absorbance; at 2 µM; stronger effect = higher value
[5] = inhibition of 3D7 malaria parasite growth – strain 3D7 (AID 2306);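 also: 0% = DMSO wells and 100% = chloroquine plus artemisinin control wells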; conditions: P. falciparum 3D7 erythrocytic growth, LDH absorbance, 72 h; at 2 µM; stronger effect = higher value
[6] = circadian clock period modulators, cell-based, LOPAC library, luminescence reporter (AID 2774); conditions: circadian reporter cells, at 7 µM, actives lie on both sides;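 also: values are relative to mean of DMSO wells on each plate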
[7] = hESC survival regulators, cell-based (AID 493140); conditions: human embryonic stem cell survival screen; stronger effect = higher value;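 also: cells exposed to compounds for four days before counting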
[8] = liver-stage malaria parasite growth inhibition, primary screen, cell-based, HepG2, luciferase luminescence, HepG2 viability (AID 624349; in the data active = parasite load remaining mostly below about 12%, no sharp cut-off; inactive = mostly above about 10%;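 also: 100% = mean of DMSO negative control wells on the same plate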); conditions: P. berghei liver stage in HepG2, luciferase luminescence, concentration not given here; parasite load remaining: stronger effect = lower value; viability: measured here: HepG2 viability without parasites
[9] = tested on: Hepatitis C virus NS3 helicase; test: HCV NS3 helicase inhibitors, primary screen, biochemical, fluorescence polarization, LOPAC1280 library (AID 687035; in the data active = inhibition above about 37%); conditions: Purified HCV NS3 helicase, Cy5-dT15 ssDNA binding fluorescence polarization; stronger effect = higher value; concentration not given here
[10] = Cy5 fluorescence quenching or enhancement artefacts, artefact control for HCV NS3 helicase inhibitor project, biochemical, LOPAC1280 (AID 687037); conditions: Cy5-DNA-NS3h complex fluorescence interference counterscreen
[11] = target: Calcium-dependent protein kinase 1 (Plasmodium falciparum (isolate 3D7)) (UniProt P62344); test: PfCDPK1 kinase inhibitors, biochemical, TCAMS library (AID 1159585; cut-off not given, nearly all actives have IC50 up to about 0.98 µM;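 also: inhibitors leave more ATP so luminescence rises with inhibition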); conditions: recombinant PfCDPK1, Kinase-Glo ATP depletion luminescence
[12] = target: Plasmodium falciparum protein kinase 6 (PK6, PF3D7_1337100) (UniProt Q8IDW1); test: PfPK6 kinase inhibitors, biochemical, TCAMS library (AID 1159586); conditions: recombinant PfPK6, Kinase-Glo ATP depletion luminescence
[13] = target: Protein kinase 7 (PK7), Plasmodium falciparum 3D7 (PF3D7_0213400) (UniProt Q7YTF7); test: inhibition of Plasmodium PK7 catalytic activity – biochemical, TCAMS antimalarial set, Kinase-Glo luminescence (AID 1159587); conditions: recombinant PfPK7, Kinase-Glo ATP depletion luminescence
[14] = target: Calcium-dependent protein kinase 4 (Plasmodium falciparum (isolate 3D7)) (UniProt Q8IBS5); test: PfCDPK4 kinase inhibitors, biochemical, TCAMS library (AID 1159588; cut-off not given, nearly all actives have IC50 up to about 0.91 µM); conditions: recombinant PfCDPK4, Kinase-Glo ATP depletion luminescence
[15] = tested on: Aerobactin synthetase IucA (Klebsiella pneumoniae, hypervirulent); test: IucA enzyme inhibition, biochemical, LOPAC library, absorbance readout (AID 1346212); conditions: IucA enzyme assay, absorbance (OD) readout; stronger effect = lower value;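 tested at 8 µM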;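 also: 100% = no compound wells and 0% = no enzyme wells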
[16] = sensitizers of A549 cells to miR-34 induction, primary screen, imaging, A549 dox-inducible miR-34, nuclei and caspase counts (AID 1347080;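 active = compounds whose cell count with miR-34 switched on is under 0.7 times the count with it off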); conditions: A549 miR-34 inducible, Hoechst nuclei count, 48 h
[17] = phospholipid biosynthesis inhibitors in animal cells, primary screen, cell-based, LOPAC library, screen 4 (AID 1347384); conditions: phospholipid biosynthesis inhibition screen, at 10 µM
[18] = viability rescue of complex I mutant cybrids, primary screen, cell-based, galactose medium, ATP luminescence (AID 1645843;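 active = z-score of at least 1.8 in each of two replicates, scored against plate mean and spread of sample wells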;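 also: positive z means more ATP and so rescue of galactose-driven cybrid death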); conditions: complex I mutant cybrid cells, 72 h, stronger effect = higher value
[19] = LFS_MB_P medulloblastoma growth inhibition, cell-based, chromothripsis tumors, cisplatin or BGB combos (AID 1671449; in the data active = inhibition above about 80%;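 also: cells exposed for 96 hours; 0% = vehicle DMSO and 100% = killing by high DMSO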); conditions: LFS_MB_P medulloblastoma cells
[20] = HDN33 neuroblastoma growth inhibition, cell-based, chromothripsis tumors, cisplatin or BGB combos (AID 1671450; in the data active = inhibition above about 80%;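 also: cells exposed to compound for four days; 0% = vehicle DMSO and 100% = cell killing by high DMSO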); conditions: HDN33 neuroblastoma cells, stronger effect = higher value
[21] = ICB984 medulloblastoma cell growth inhibition, synergistic combos for chromothripsis tumors, cisplatin or BGB combos (AID 1671451); conditions: ICB984 medulloblastoma cells, drug combinations, stronger effect = higher value;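 also: cells exposed for 96 hours before readout; 0% = vehicle DMSO and 100% = killing by high DMSO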
[22] = LFS_MB_1R medulloblastoma cell growth inhibition, synergistic combos for chromothripsis tumors, cisplatin or BGB combos (AID 1671452; in the data active = inhibition above about 80%;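 also: cells exposed for 96 hours before readout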); conditions: LFS_MB_1R medulloblastoma cells, stronger effect = higher value
[23] = measured here: combination with BGB IC40, at 0.05 µM

Sequence of Calcium-dependent protein kinase 4 (Plasmodium falciparum (isolate 3D7)) (Q8IBS5 whole entry, looked up): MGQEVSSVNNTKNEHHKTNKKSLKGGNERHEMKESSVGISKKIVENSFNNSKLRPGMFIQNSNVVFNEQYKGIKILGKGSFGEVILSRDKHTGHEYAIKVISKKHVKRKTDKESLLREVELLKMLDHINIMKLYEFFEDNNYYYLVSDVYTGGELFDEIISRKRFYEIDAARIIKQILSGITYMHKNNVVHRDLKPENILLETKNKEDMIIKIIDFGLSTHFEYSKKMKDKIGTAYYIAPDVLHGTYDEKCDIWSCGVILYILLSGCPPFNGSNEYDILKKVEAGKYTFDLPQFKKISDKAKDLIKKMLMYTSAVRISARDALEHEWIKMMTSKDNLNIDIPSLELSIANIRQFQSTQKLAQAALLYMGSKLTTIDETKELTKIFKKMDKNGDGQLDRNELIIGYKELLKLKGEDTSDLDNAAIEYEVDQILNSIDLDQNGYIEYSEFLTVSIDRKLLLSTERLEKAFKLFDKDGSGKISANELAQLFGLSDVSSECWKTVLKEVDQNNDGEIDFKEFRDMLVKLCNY
Sequence of L-lactate dehydrogenase (Plasmodium falciparum (isolate CDC / Honduras)) (Q27743 whole entry, looked up): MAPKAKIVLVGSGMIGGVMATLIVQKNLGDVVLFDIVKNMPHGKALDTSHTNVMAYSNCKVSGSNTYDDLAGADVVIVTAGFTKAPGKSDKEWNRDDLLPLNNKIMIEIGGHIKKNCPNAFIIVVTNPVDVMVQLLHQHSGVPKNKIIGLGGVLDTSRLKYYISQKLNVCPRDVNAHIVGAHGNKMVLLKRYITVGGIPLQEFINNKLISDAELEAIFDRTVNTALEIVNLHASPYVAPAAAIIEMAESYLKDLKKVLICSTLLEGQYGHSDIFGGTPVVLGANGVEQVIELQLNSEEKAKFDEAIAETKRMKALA
Sequence of Protein kinase 7 (PK7), Plasmodium falciparum 3D7 (PF3D7_0213400) (Q7YTF7 1-343): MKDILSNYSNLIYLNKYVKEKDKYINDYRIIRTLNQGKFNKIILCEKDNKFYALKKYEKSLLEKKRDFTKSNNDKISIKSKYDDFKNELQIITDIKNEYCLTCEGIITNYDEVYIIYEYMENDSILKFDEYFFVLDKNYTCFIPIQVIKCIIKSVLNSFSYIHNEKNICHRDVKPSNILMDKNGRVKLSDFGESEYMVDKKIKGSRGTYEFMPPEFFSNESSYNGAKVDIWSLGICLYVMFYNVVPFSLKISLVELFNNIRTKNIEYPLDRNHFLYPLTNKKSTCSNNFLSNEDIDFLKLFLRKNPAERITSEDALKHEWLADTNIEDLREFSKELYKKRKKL
Sequence of Calcium-dependent protein kinase 1 (Plasmodium falciparum (isolate 3D7)) (P62344 whole entry, looked up): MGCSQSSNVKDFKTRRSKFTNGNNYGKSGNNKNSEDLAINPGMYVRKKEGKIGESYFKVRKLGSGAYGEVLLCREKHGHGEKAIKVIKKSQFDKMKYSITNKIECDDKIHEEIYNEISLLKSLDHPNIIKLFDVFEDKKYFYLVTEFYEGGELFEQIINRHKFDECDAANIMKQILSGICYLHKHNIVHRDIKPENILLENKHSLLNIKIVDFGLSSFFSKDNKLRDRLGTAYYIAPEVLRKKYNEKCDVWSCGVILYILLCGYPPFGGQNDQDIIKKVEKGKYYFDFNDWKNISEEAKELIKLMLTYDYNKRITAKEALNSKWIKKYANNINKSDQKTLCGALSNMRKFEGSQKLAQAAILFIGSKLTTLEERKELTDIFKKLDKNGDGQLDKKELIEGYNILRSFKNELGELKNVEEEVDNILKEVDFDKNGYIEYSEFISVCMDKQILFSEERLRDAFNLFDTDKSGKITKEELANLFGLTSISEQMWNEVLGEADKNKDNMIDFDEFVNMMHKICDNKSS
Sequence of Plasmodium falciparum protein kinase 6 (PK6, PF3D7_1337100) (Q8IDW1 1-305): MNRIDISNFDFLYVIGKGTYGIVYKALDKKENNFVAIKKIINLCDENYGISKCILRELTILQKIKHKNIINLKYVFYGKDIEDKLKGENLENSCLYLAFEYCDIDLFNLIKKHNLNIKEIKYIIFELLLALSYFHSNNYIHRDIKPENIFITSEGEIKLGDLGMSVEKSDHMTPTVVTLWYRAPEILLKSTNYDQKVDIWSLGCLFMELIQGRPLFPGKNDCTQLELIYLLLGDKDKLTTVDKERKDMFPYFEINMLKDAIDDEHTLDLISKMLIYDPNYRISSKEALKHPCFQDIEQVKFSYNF
Sequence of ATP-dependent translocase ABCB1 (Homo sapiens) (P08183 whole entry, looked up): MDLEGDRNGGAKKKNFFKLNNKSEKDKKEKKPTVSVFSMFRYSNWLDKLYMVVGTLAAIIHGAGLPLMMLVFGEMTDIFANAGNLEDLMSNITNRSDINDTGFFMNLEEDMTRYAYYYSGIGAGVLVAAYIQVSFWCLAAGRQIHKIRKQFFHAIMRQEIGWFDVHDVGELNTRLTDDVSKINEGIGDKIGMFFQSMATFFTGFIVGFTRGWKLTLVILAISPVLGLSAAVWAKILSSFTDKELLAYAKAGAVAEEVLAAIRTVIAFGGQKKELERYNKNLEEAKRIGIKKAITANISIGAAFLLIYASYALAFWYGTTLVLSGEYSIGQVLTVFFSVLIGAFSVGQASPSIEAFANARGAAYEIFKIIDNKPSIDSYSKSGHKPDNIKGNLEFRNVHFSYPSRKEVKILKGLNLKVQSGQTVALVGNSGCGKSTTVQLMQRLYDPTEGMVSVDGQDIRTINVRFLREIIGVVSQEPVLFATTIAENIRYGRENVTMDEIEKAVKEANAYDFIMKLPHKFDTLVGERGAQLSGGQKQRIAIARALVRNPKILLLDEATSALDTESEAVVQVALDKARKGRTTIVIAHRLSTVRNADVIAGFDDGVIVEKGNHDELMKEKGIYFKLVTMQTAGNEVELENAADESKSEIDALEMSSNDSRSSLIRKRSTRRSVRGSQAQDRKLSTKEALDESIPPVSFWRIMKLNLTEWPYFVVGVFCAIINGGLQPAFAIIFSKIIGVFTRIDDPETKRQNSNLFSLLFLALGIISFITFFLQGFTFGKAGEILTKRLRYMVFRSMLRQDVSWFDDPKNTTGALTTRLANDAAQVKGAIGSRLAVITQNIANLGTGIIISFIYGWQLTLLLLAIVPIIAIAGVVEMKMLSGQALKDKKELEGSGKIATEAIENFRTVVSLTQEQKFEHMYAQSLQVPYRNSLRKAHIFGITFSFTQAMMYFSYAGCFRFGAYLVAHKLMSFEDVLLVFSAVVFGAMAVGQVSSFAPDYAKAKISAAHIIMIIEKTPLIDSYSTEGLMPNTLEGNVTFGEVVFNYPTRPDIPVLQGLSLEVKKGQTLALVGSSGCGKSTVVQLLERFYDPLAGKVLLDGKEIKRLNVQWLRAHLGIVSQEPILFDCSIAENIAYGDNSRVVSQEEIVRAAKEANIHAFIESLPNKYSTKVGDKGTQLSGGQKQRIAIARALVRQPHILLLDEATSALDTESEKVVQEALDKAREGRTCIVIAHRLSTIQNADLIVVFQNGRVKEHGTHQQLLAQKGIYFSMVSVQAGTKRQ

**Q.** What does the source list for `Cc1c2ccncc2c(C)c2c1[nH]c1ccccc12`?
**A.** fluorescence slope change [1]: 77.1% (active); growth inhibition [2]: 97% (active); inhibition [3]: 38% (inactive); inhibition [4]: 2% (inactive); growth inhibition [5]: 95% (active); period change [6]: 0.09 h (inactive); survival [7]: 10.4 (inactive); parasite load remaining [8]: 62% (inactive) and 52.8% (inactive); viability [8]: 85.3% and 75.8%; inhibition [9]: -3% (inactive); fluorescence ratio (interference) [10]: 1 (inactive); outcome [11]: inactive; outcome [12]: inactive; outcome [13]: inactive; outcome [14]: inactive; remaining activity [15]: 81.7% (inactive); fold change ([16]; stronger effect = lower value): 1.32 (inactive) and 0.785 (inactive); fold change ([16]; measured here: relative caspase fold change +Dox/-Dox): 1.54 and 1.45; cell count ([16]; measured here: total cells with miR-34 induction, stronger effect = lower value): 324 and 1410; cell count ([16]; measured here: total cells without miR-34 induction): 246 and 1800; outcome [17]: inactive; z-score [18]: -0.975 (inactive); inhibition ([19]; at 0.5 µM, stronger effect = higher value): -2.79% (inactive); inhibition ([19]; measured here: combination with BGB IC20, at 0.005 µM): -42.2%; inhibition ([19]; measured here: combination with BGB IC40, at 0.005 µM): 16.3%; inhibition [19, 23]: -3.69%; inhibition ([19]; measured here: combination with cisplatin, at 0.5 µM, stronger effect = higher value): -10.1%; inhibition ([19]; measured here: combination with cisplatin, at 5 µM, stronger effect = higher value): 97%; inhibition ([20]; BGB combo, at 5 µM): 71.9%; inhibition ([20]; at 0.5 µM): 19.9% (inactive); inhibition ([20]; cisplatin combo, at 5 µM): 81.9%; inhibition ([20]; measured here: with BGB IC20 combination, at 0.5 µM): 6.43%; inhibition ([20]; measured here: with cisplatin IC20 combination, at 0.5 µM): 19.1%; inhibition ([20]; single agent, at 5 µM): 86.5%; inhibition ([21]; BGB IC20 combo, at 0.005 µM): 64.1%; inhibition ([21]; BGB IC40 combo, at 0.005 µM): 71.1%; inhibition ([21]; BGB IC40 combo, at 0.05 µM): 99.2%; inhibition ([21]; at 0.5 µM): -7.09% (inactive); inhibition ([21]; cisplatin combo, at 0.05 µM): 99.7%; inhibition ([21]; cisplatin combo, at 0.5 µM): -15.1%; inhibition ([21]; cisplatin combo, at 5 µM): 2.54%; inhibition ([21]; measured here: 5 uM single agent, at 5 µM): -6.79%; inhibition ([22]; at 0.5 µM): 52.5% (inactive); inhibition [22, 23]: -15.3%; inhibition ([22]; measured here: combination with cisplatin, at 0.5 µM): 90.8%
